In PubChem BioAssay (NCATS):
Results filed as inconclusive are left out. Calls of active or inactive are those of the source.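 The calls were made as follows, unless noted: active = compounds whose dose series gives a full or clear partial fitted curve of increased nuclear translocation; inconclusive = weak partial curve or effect only at the top dose; inactive = no dose-dependent translocation response.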

System: not listed separately
Assay: Stat Signaling Pathway (AID 446; active = well fitted curve in either direction with a large enough effect, not every such curve was filed as active;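 also: ME-180 cervical cancer cells given 40 pM IL-6 alongside compound; SIE-controlled beta-lactamase reporter measured as 460/530 nm FRET emission ratio; % is scaled to controls: 0 for no effect and ±100 for the full control effect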)
Details: ME-180 (cervical carcinoma) SIE beta-lactamase reporter, IL-6 stimulated, 5 h; at 17.2 µM (top of the series) unless noted
Outline: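 Compound effects on IL-6-induced STAT reporter activity were measured in ME-180 cells. After overnight culture, cells were co-treated with 40 pM IL-6 for 5 hrs before beta-lactamase substrate loading at room temperature.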

activity, negative = inhibition, inactive:
CCC1(C)Cc2c(sc3c2c(=O)n(C)c2nnc(SCc4ccc5c(c4)OCO5)n32)CO1 (configuration not stated) -3.34%
COC(=O)C1=C(C)NC(C)=C(C(=O)OCCN(C)Cc2ccccc2)[C@@H]1c1cccc([N+](=O)[O-])c1 -11.8% [at 38 µM]
Cc1c(C)c2cc(Cl)c(O)c(CN3CCN(C)CC3)c2oc1=O 11.1%
N#CC1=C(SCC(=O)c2ccccc2)NC2=C(C(=O)CCC2)C1c1ccco1 (configuration not stated) -23.9%

Target: Glucocorticoid receptor (Homo sapiens) (UniProt P04150)
Assay: GR-GFP Redistribution (AID 450); also: potency is read from the fitted curve at half-maximal effect
Details: U2OS GR-GFP nuclear translocation, laser cytometry, 2 h; series mostly up to 20.6 µM

Chain of Glucocorticoid receptor (Homo sapiens) (P04150 whole entry, looked up): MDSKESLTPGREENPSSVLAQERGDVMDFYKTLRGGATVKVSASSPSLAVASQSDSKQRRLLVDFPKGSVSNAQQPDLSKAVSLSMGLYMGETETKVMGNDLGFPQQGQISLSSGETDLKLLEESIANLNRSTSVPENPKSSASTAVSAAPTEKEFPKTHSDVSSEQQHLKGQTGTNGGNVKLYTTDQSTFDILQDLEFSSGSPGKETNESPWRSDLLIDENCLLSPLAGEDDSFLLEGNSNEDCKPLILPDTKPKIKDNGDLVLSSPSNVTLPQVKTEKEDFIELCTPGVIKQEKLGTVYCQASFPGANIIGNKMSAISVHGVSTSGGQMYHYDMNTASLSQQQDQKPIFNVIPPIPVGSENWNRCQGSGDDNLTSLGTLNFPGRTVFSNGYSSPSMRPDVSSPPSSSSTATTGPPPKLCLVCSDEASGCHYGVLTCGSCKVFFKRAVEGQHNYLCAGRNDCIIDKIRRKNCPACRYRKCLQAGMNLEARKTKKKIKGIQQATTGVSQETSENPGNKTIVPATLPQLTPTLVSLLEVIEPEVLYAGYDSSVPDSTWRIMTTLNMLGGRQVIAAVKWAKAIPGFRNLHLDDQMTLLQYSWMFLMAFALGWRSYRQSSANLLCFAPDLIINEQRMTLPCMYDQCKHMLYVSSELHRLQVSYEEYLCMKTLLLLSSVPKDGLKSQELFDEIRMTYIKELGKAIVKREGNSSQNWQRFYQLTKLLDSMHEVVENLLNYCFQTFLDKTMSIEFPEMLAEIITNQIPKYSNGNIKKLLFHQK

Potency, inactive:
O=c1c(-c2ccc3c(c2)OCCO3)c(C(F)(F)F)oc2cc(O)cc(O)c12 > 20.6 µM
CCC1(C)Cc2c(sc3c2c(=O)n(C)c2nnc(SCc4ccc5c(c4)OCO5)n32)CO1 (configuration not stated) > 20.6 µM
Cc1oc2cc(O)ccc2c(=O)c1-c1cnn(-c2ccccc2)c1 > 20.6 µM
Cn1c(NCc2ccco2)nc2c1c(=O)n(Cc1ccc(Cl)c(Cl)c1)c(=O)n2C > 20.6 µM
N#Cc1nc(-c2cccs2)oc1NCc1ccc2c(c1)OCO2 > 20.6 µM
COc1ccccc1N=Cc1nc(-c2ccccc2)oc1OC(C)=O > 20.6 µM
Cn1c(N2CCN(c3ccccn3)CC2)nc2c1c(=O)n(Cc1ccc(Cl)cc1)c(=O)n2C > 20.6 µM
Cc1ccc2[nH]c3c(N4CCN(Cc5ccccc5)CC4)ncnc3c2c1 > 20.6 µM
Fc1ccc2[nH]c3c(N4CCN(Cc5ccc6c(c5)OCO6)CC4)ncnc3c2c1 > 20.6 µM
O=C(Nc1ccc(N2CCN(C(=O)c3ccccc3)CC2)c(Cl)c1)c1ccc(Br)o1 > 20.6 µM
COC(=O)C1=C(C)NC(C)=C(C(=O)OCCN(C)Cc2ccccc2)[C@@H]1c1cccc([N+](=O)[O-])c1 > 46 µM
Cc1c(C)c2cc(Cl)c(O)c(CN3CCN(C)CC3)c2oc1=O > 20.6 µM
N#CC1=C(N)NC(SCc2ccc(Cl)cc2)=C(C#N)C12CCCCC2 > 20.6 µM
Cc1ccc(-n2ncc3c(N4CCN(c5ccccc5)CC4)ncnc32)c(C)c1 > 20.6 µM
COc1ccc(-c2nn(C)c(=O)c3ccccc23)cc1NS(C)(=O)=O > 20.6 µM
N#CC1=C(SCC(=O)c2ccccc2)NC2=C(C(=O)CCC2)C1c1ccco1 (configuration not stated) > 20.6 µM
CCC(=O)Oc1oc(-c2ccccc2)nc1C=Nc1ccccc1OC > 20.6 µM
N#Cc1nc(-c2ccccc2Cl)oc1N1CCCCC1 > 20.6 µM
Cc1ccc2[nH]c3c(N4CCN(Cc5ccc6c(c5)OCO6)CC4)ncnc3c2c1 > 20.6 µM
O=C(NCc1ccccn1)c1coc(=O)c(Br)c1 > 20.6 µM
CCCCN(CCCC)c1nc2ccccc2nc1C(C#N)C(=O)NCCCOC (configuration not stated) > 20.6 µM
Clc1ccc2nc(N3CCNCC3)nc(-c3ccccc3)c2c1 > 20.6 µM
COc1cccc(C(=O)Nc2ccc(-c3nnc(-c4ccco4)o3)cc2)c1 > 20.6 µM
Nc1nonc1C(=O)NCCN=Cc1cc(Cc2ccccc2)cc(Br)c1O > 20.6 µM
Cn1c(NCC(O)c2ccccc2)nc2c1c(=O)n(Cc1ccc(Cl)c(Cl)c1)c(=O)n2C (configuration not stated) > 20.6 µM
OC1(c2cccc(C(F)(F)F)c2)CCN(c2ncnc3c2[nH]c2ccccc23)CC1 > 20.6 µM
O=C1CC(N(O)C2CC(=O)N(Cc3ccccc3)C2=O)C(=O)N1Cc1ccccc1 (configuration not stated) > 20.6 µM
Cc1ccc(S(=O)(=O)N2CCN(c3nc(C(C)C)c4c(c3C#N)CC(C)(C)OC4)CC2)cc1 > 20.6 µM
COc1cccc(-c2nnc3sc(-c4cccs4)nn23)c1 > 20.6 µM
CC1(C)Cc2c(C#N)c(NCc3ccco3)nc(-c3ccco3)c2CO1 > 20.6 µM
N#CC(C(=O)NC1CC1)c1nc2ccccc2nc1N1CCN(C/C=C/c2ccccc2)CC1 (configuration not stated) > 20.6 µM
C=CCn1c(SCC(=O)c2ccc(NS(=O)(=O)c3ccccc3)cc2)nnc1-c1cccs1 > 20.6 µM
Cc1oc2cc(O)cc(C)c2c(=O)c1-c1cnn(-c2ccccc2)c1 > 20.6 µM
